The campaign covered roughly 190,000 compounds. About 120 (0.063%) were called active. The entries come from a sample that favours actives as a whole. Values without a mark were called inactive. No stated cut-off is given here; in the data, active means inhibition above about 40%; inconclusive means no clear call, values can overlap the other calls; inactive means below that.
biological target: Apoptosis regulator Bcl-2 (Homo sapiens) (UniProt P10415); assay: inhibitors of Bim-Bcl-2 binding, primary screen, biochemical, multiplexed, human Bcl-2 family (AID 950); conditions: Bead-based flow cytometry, Bim peptide-Bcl-2 binding; at 10 µM; active compounds read high;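 further: 0% = no compound wells with probe peptide and 100% = reference peptide inhibitor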
Sequence (P10415 whole entry, looked up): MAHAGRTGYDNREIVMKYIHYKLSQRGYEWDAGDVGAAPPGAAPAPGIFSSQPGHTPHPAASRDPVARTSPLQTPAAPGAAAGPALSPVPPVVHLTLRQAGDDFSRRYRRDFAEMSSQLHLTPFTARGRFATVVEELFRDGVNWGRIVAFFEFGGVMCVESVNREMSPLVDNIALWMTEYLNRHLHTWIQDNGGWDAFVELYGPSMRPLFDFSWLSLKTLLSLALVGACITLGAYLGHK

Row | SMILES | inhibition
1 | CN(NC(=O)C1CC(=O)N(c2ccccc2)C1)C1=NS(=O)(=O)c2ccccc21 (configuration not stated) | -2%
2 | Oc1ccc(/C=N/N(Cc2ccccc2)c2ccccc2)cc1 | -9%
3 | COCCCNC(NC(=O)c1ccc(OC)cc1)C(Cl)(Cl)Cl (configuration not stated) | 0%
4 | Cc1cc(NC(=O)CSCc2ccccc2C)no1 | -1%
5 | COc1ccc(NC(=S)NCc2cccs2)c(OC)c1 | -4%
6 | COc1ccc(C(=O)C2CCCN(Cc3cccn3-c3ccccn3)C2)c(C)c1 (configuration not stated) | 0%
7 | Cc1cccc(NC(=O)CN2C(=O)c3ccccc3C2=O)c1C | 0%
8 | CCOC(=O)C(C)n1nc(-c2ccccc2)c2ccccc2c1=O (configuration not stated) | -1%
9 | CCOC(=O)c1sc(NC(=O)CSc2nc(O)c(Cc3ccccc3)c(=O)[nH]2)nc1C | 0%
10 | CC1(C)OC(=O)C(=CSc2ccc(C(C)(C)C)cc2)C(=O)O1 | -3%
11 | CC1(C)C(c2cccs2)=[N+]([O-])C2(CCCCC2=O)N1O (configuration not stated) | -5%
12 | CCOc1ccc(NC(=O)CC2C(=O)N(c3ccccc3)C(=O)N2CCOC)cc1 (configuration not stated) | 1%
13 | Cc1cccc(/C(N)=N/OC(=O)c2ccccc2Cl)c1 | -7%
14 | O=C(O)Cc1ccc(NCc2ccccc2Cl)cc1 | -3%
15 | Cc1cc(C)c(C2C3=C(Nc4c2c(C)nn4-c2ccccn2)c2ccccc2C3=O)c(C)c1 (configuration not stated) | -2%
16 | COc1ccc(N2CCN(C(=S)Nc3ccc(S(N)(=O)=O)cc3)CC2)cc1 | -3%
17 | COc1ccc(/C(C)=N/Nc2cc(C(F)(F)F)ccc2Cl)c(OC)c1 | 2%
18 | C#CCOCCOCCOCCNc1nc(N2CCN(C(=O)[C@H](C(C)C)n3cc(CCO)nn3)CC2)nc(N2CCN(C(=O)[C@H](C(C)C)n3cc(CCO)nn3)CC2)n1 | -3%
19 | Nc1nc(SCC(=O)N2CCN(S(=O)(=O)c3ccc(Cl)cc3)CC2)n[nH]1 | -1%
20 | O=C1CCCC2=C1C(c1cccs1)CC(=O)N2c1ccc(F)cc1 (configuration not stated) | 4%
21 | CSCc1cc(N(C)C)nc(SCc2ccc(Cl)cc2Cl)n1 | 76% (active)
22 | COc1c(C)cc(C(=O)C2CCCN(S(=O)(=O)c3c(C)noc3C)C2)cc1C (configuration not stated) | 0%
23 | O=C(CC1CCCCC1)NCc1ccco1 | -4%
24 | O=C(Cc1ccc([N+](=O)[O-])cc1)N/N=C/c1ccco1 | -4%
25 | Cc1ccc(NC(=S)NC(=O)/C=C/c2ccc(Cl)cc2)cc1 | -10%

Row | SMILES | inhibition
26 | O=C(c1ccc(Br)o1)N(c1ccccn1)C1CCCCC1 | -16%
27 | Cc1ccnc(NC(=O)C(C)N2C(=O)c3ccccc3C2=O)c1 (configuration not stated) | 0%
28 | CCCC1(C(=O)OC)NC(c2ccco2)C2C(=O)N(C)C(=O)C21 (configuration not stated) | -2%
29 | O=C(Nc1cccc(F)c1)N1C2CCC1CC(O)(c1cccnc1)C2 (configuration not stated) | 0%
30 | Cc1nc2sc3c(c2c(=O)n1NC(=O)CCl)CCCC3 | -3%
31 | CC(C)=CCN1CCN(Cc2ccc(Oc3ncccn3)cc2)CC1CCO (configuration not stated) | 1%
32 | CN1CCN(CC(=O)Nc2cccc([N+](=O)[O-])c2)CC1 | -1%
33 | Cc1sc2c(c1C)c(=O)n(-c1ccccc1)c(=O)n2CC(=O)NCC1CCCO1 (configuration not stated) | 1%
34 | N#CCC(=O)N/N=C/c1ccc(SCC(=O)Nc2ccccc2)o1 | -1%
35 | Cc1ccc(/C=N/NC(=O)CNC(=O)COc2ccccc2)o1 | -10%
36 | Cn1cc(Cl)c(C(=O)NNC(=S)Nc2cccc(Cl)c2)n1 | 0%
37 | O=C(CCC(=O)N1CCCC1)Nc1ccc([N+](=O)[O-])cc1 | -2%
38 | COCCCNCCOCCOc1ccc(Cl)cc1Br | 1%
39 | COc1ccccc1-n1ccnc1SCC(=O)NC(C)(C)C | -11%
40 | COc1ccc2cc(-c3[nH]ncc3CNCCn3nc(C)cc3C)ccc2c1 | -2%
41 | Cc1ccc(NC(=O)Nc2cccc(C(F)(F)F)c2)nc1 | 0%
42 | CC(=O)Nc1ccc(OC(=O)COc2ccc(Br)cc2)cc1 | 0%
43 | O=C(NCc1ccc(Cl)cc1)NCc1ccc(Cl)cc1 | -4%
44 | O=C(/C=C/c1ccccc1Cl)Nc1ccc(S(=O)(=O)Nc2ncccn2)cc1 | -1%
45 | Cc1ccc(OC(=O)CCC(=O)Nc2ccc(Br)cc2)cc1 | 0%
46 | CCc1ccc(NC(=O)Cn2nc(C)c([N+](=O)[O-])c2C)cc1 | -2%
47 | CCOc1ccccc1/C=N/NC(=O)CNC(=O)COc1ccccc1 | 79% (active)
48 | CC1(C)CC(=O)C(C2c3ccccc3S(=O)(=O)c3ccccc32)C(=O)C1 | 0%
49 | CCOc1ccc2c(=O)c(-c3ccc4c(c3)OCCCO4)c(C)oc2c1 | -3%
50 | O=C(NNS(=O)(=O)c1ccc(F)cc1)c1cnccn1 | 0%

Row | SMILES | inhibition
51 | Cn1c(=N)n(CC(O)c2cccs2)c2ccccc21 (configuration not stated) | -1%
52 | CCN(CC(=O)NCc1cccs1)C(=O)c1ccccc1F | 1%
53 | COC(=O)Cc1ccc(OCC(=O)Nc2ccc(OC(F)(F)F)cc2)cc1 | -5%
54 | CC(C)c1ccc(C2C(C#N)=C(N)Oc3c2oc(CO)cc3=O)cc1 (configuration not stated) | -2%
55 | Fc1cccc(Cc2noc(CN3CCN(c4cnccn4)CC3)n2)c1 | 0%
56 | CCOC(=O)C1CCN(c2ncnc3c2c(-c2ccccc2)cn3-c2ccc(C)cc2)CC1 | -5%
57 | O=C(NCC1CCCO1)/C(=C/c1ccc(Cl)cc1)NC(=O)c1ccccc1 (configuration not stated) | -5%
58 | CN1C(=O)/C(=C\c2cc(Br)cs2)c2ccccc21 | -2%
59 | Cc1cccc(Nc2nc3c(S(=O)(=O)c4ccccc4)nnn3c3ccccc23)c1C | 0%
60 | CCOc1ccc(NC(=O)COc2ccc(C(=O)NC3CCCc4ccccc43)cc2OC)cc1 (configuration not stated) | -6%
61 | CCOC(=O)Cn1nnnc1C | -3%
62 | O=C(c1ccc(N2CCOCC2)c([N+](=O)[O-])c1)N1CCN(S(=O)(=O)c2cccs2)CC1 | 0%
63 | CCN(CC)CCCNC(=O)Cn1cnc2sc(C)c(S(=O)(=O)N3CCN(c4ncccn4)CC3)c2c1=O | -3%
64 | COCCOC(=O)c1c(C)oc2cc(Br)c(OCC(N)=O)cc12 | 0%
65 | CN(CC(=O)Nc1ccccc1F)CC(=O)Nc1ccccc1Br | -5%
66 | NS(=O)(=O)c1ccc(NC(=O)COC(=O)C2(c3ccc(F)cc3)CCCC2)cc1 | -9%
67 | CCCCCNC(=O)c1cccnc1SCC(=O)Nc1ccccc1OC | -2%
68 | COc1cc(OC)c(C(=O)OC(C)C(=O)Nc2cc(C(F)(F)F)ccc2Cl)cc1OC (configuration not stated) | -3%
69 | COc1ccc(N2CCN(C(=O)C3CCN(S(=O)(=O)c4ccc(C)cc4)CC3)CC2)cc1 | 2%
70 | CC12CN(NC(=O)c3ccc(Cl)cc3)C3(C#N)CC1CCC23C (configuration not stated) | 0%
71 | CCOC(=O)N1CCN(Cc2nc(Cc3cccc(C(F)(F)F)c3)no2)CC1 | -6%
72 | CCOc1ccc(NC(=S)N2CCCCCC2)cc1 | -6%
73 | CC1COc2ccccc2N1S(=O)(=O)c1ccccc1 (configuration not stated) | -1%
74 | CC(=O)Nc1ccc(S(=O)(=O)NC2(C(F)(F)F)C(=O)Nc3c2c(=O)[nH]c(=O)n3Cc2ccccc2)cc1 (configuration not stated) | -4%
75 | COc1cc(NC(=O)c2ccccc2NS(=O)(=O)c2ccc(Cl)s2)cc(OC)c1 | 12%

Row | SMILES | inhibition
76 | C=CCOc1ccc(/C=N/NC(=O)C(C)Sc2ccccn2)cc1OCC (configuration not stated) | -6%
77 | C=C1C2C[C@H](O)C(C)(C)[C@@]2(O)[C@H](O)C[C@]23C[C@@](C)(O)[C@H](CC[C@H]12)[C@H]3O (some centres not stated) | 0%
78 | Cc1ccc(Cl)cc1NC(=S)N(CCN(C)C)Cc1cccs1 | -4%
79 | Cc1cc(Cl)c(S(=O)(=O)Nc2ccc3c(c2)OCCO3)cc1OCC(N)=O | -1%
80 | C=CS(=O)c1sc(Cl)c(N2CCOCC2)c1[N+](=O)[O-] (configuration not stated) | 14%
81 | CC(=O)c1cc(C#N)c(N2CC(C)OC(C)C2)nc1C (configuration not stated) | -4%
82 | CCO[C@@H]1OC(C(=O)NCc2nc3ccccc3[nH]2)=C[C@H](C2CCCCC2)[C@H]1CCCO | -2%
83 | CC1CN(S(=O)(=O)c2ccc(C(=O)Nc3sccc3C(N)=O)cc2)CC(C)O1 (configuration not stated) | 1%
84 | Cc1cccc(-n2c(SCC(N)=O)nc3c(c2=O)C2(CCCCC2)Cc2ccccc2-3)c1 | 1%
85 | COC(=O)c1cc(C)sc1NC(=O)CC1Nc2ccccc2NC1=O (configuration not stated) | 0%
86 | CS(=O)(=O)N(Cc1ccccc1Cl)c1ccc(C(=O)NCc2cccnc2)cc1 | -4%
87 | Cc1cc(Cl)c(S(=O)(=O)NCCC(=O)O)cc1OCC(N)=O | -7%
88 | CN(C)c1ccc(/C=N\S(=O)(=O)c2ccccc2)cc1 | 2%
89 | CCOC(=O)CNC(=O)/C=C/c1c(Cl)cccc1Cl | 4%
90 | O=C(CN1CCN(c2ccc(O)cc2)CC1)Nc1cc(S(=O)(=O)N2CCOCC2)ccc1Cl | 0%
91 | CCC(=O)Nc1ccc(C(=O)N2CCN(C(=O)c3ccco3)CC2)cc1 | 3%
92 | Cc1cc(C)cc(C(=O)N2CCN=C2SCc2ccc([N+](=O)[O-])cc2)c1 | -3%
93 | COc1ccc(C[C@H]2CN3C(=NC[C@H]3C)N2CCNC(=O)CCC2CCCCC2)cc1 | 0%
94 | CC(O)c1nc2ccccc2n1Cc1ccc([N+](=O)[O-])cc1 (configuration not stated) | -5%
95 | CCCN(CCC)c1ccc(C(O)c2nnc(-c3ccccc3)o2)cc1 (configuration not stated) | -5%
96 | COc1ccc(NC(=S)Nc2ccc(S(N)(=O)=O)cc2)c(C)c1 | -4%
97 | Clc1ccc(CSc2nnc(/C=C/c3ccccc3)o2)c(Cl)c1 | -8%

Source: PubChem BioAssay AID950 (NMMLSC, 2007)
